Experimental data taken from the supplement of paper PMC6555819.

Assays:
Assay in all cases: PBM binding z-score (relative to random genomic background probes); higher = stronger binding; sequences stand for … in GC…GCGATTGACAGCGTAGAATGAAGG
[1] = system: PPARg:RXRa DBDmut IVT, anti-RXR (DBD mutation: RXRa K156A/R161A, NR concentration 270 nM, RXRa partner concentration 90 nM)
Method in brief: (§1)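 Binding buffer was PBS pH 7.4 with 2% milk, 0.02% Triton X-100, 1 mM DTT, 0.2 mg/mL BSA and 0.4 mg/ml salmon testes DNA. In it, ligand-free nuclear receptor dimers were incubated 1 h on custom Agilent 4×180K protein-binding microarrays carrying double-stranded probes. Antibodies against each partner (one per run) detected binding, and z-scores were calculated against random background probes after regression normalization of scanned fluorescence.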

[2] = system: PPARg:RXRa IVT, anti-PPARg (NR concentration 270 nM, RXRa partner concentration 90 nM)
Method in brief: as §1

[3] = system: PPARg DBDmut:RXRa IVT, anti-PPARg (DBD mutation: PPARg1 K132A/R137A, NR concentration 270 nM, RXRa partner concentration 90 nM)
Method in brief: as §1

[4] = system: PPARg DBDmut IVT, anti-PPARg (DBD mutation: PPARg1 K132A/R137A, NR concentration 270 nM)
Method in brief: as §1

[5] = system: PPARg homodimer (NR concentration 180 nM)
Method in brief: as §1

[6] = system: PXR:RXRa (NR concentration 270 nM, RXRa partner concentration 90 nM)
Method in brief: as §1

[7] = system: PXR homodimer (NR concentration 270 nM)
Method in brief: as §1

[8] = system: RARa:RXR (NR concentration 270 nM, RXRa partner concentration 90 nM)
Method in brief: as §1

[9] = system: RARa homodimer (NR concentration 270 nM)
Method in brief: as §1

[10] = system: RARb:RXRa (NR concentration 270 nM, RXRa partner concentration 90 nM)
Method in brief: as §1

[11] = system: RARb homodimer (NR concentration 270 nM)
Method in brief: as §1

[12] = system: RARg:RXRa (NR concentration 270 nM, RXRa partner concentration 90 nM)
Method in brief: as §1

[13] = system: RARg homodimer (NR concentration 270 nM)
Method in brief: as §1

[14] = system: RXRa DBDmut IVT, anti-RXR (DBD mutation: RXRa K156A/R161A, NR concentration 90 nM)
Method in brief: as §1

[15] = system: RXRa homodimer (NR concentration 180 nM)
Method in brief: as §1

[16] = system: THRa:RXRa (NR concentration 90 nM, RXRa partner concentration 90 nM)
Method in brief: as §1

[17] = system: THRa homodimer (NR concentration 90 nM)
Method in brief: as §1

[18] = system: VDR homodimer (NR concentration 270 nM)
Method in brief: as §1

| Sequence | PBM binding z-score [1] | PBM binding z-score [2] | PBM binding z-score [3] | PBM binding z-score [4] | PBM binding z-score [5] | PBM binding z-score [6] | PBM binding z-score [7] | PBM binding z-score [8] | PBM binding z-score [9] | PBM binding z-score [10] | PBM binding z-score [11] | PBM binding z-score [12] | PBM binding z-score [13] | PBM binding z-score [14] | PBM binding z-score [15] | PBM binding z-score [16] | PBM binding z-score [17] | PBM binding z-score [18] |
| --- | --- | --- | --- | --- | --- | --- | --- | --- | --- | --- | --- | --- | --- | --- | --- | --- | --- | --- |
| CAAACTAGGTTAAGAGGTCAAAGTCCGCTTCCCG | 7.16 | 7.32 | 2.96 | 2.44 | 4.58 | 5.64 | 2.31 | 6.47 | 2.19 | 4.23 | 4.7 | 5.88 | 5.15 | 2.2 | 6.79 | 3.89 | 1.83 | 4.48 |
| ATATGTAGGTTACATCCGGGTCATGCAGGCTATG | 7.41 | 7.25 | 2.04 | 1.91 | 1.38 | 3.26 | 0.751 | 3.55 | 0.629 | 2.36 | 2.93 | 3.76 | 2.25 | 0.707 | 3.4 | 4 | 2.29 | 1.76 |
| AGACTGAGGTTATTAAGATCAGGGAATTGCGGTC | 0.46 | 0.765 | 0.238 | -0.249 | 0.438 | 1.08 | 0.427 | 1.52 | 0.126 | 1.4 | 0.996 | 1.13 | 0.72 | 1.53 | 1.54 | 1.91 | 0.441 | 0.749 |
| ACAGACAGGTGATGACGGTAACTCAGGCTATCAT | 0.226 | 0.0775 | -0.319 | -0.184 | -0.306 | -0.319 | -0.0472 | -0.196 | 0.273 | 0.237 | 0.213 | 0.122 | 0.261 | -0.0365 | 0.15 | 0.339 | -0.087 | -0.266 |
| CCTATTAGTTGACGATAAGGGCAACCGAAGCTCG | 0.107 | -0.036 | 0.257 | 0.471 | 1.85 | 0.261 | 0.241 | 0.847 | 1.05 | 1.33 | 1.43 | 0.95 | 0.873 | 0.16 | 0.582 | 1.57 | 0.591 | 0.415 |
| ATATGTAGGTTACATTCGGGTCATTCAGGCTATG | 7.46 | 7.26 | 5.28 | 2.88 | 2.4 | 3.85 | 3.72 | 3.65 | 1.02 | 2.32 | 2.86 | 3.72 | 2.05 | 1.74 | 3.03 | 3.99 | 3.23 | 3.31 |
| CCTCGGAGGACAGAAGGTCATAGCTGTCCGCTTT | 0.177 | 0.772 | -1.55 | -1.54 | 2.13 | 3.22 | 0.225 | 3.55 | 0.138 | 3.5 | 3.97 | 4.4 | 3.92 | 0.657 | 3.43 | 2.95 | 0.318 | 1.45 |
| ATCGAAAGATCGAAGGTGAGTATACCCACCCGAA | -0.781 | 0.354 | -0.115 | -0.0294 | -0.0886 | 0.0692 | -0.598 | 0.121 | 0.67 | 0.215 | -0.186 | 0.34 | 0.489 | -0.722 | 0.765 | 0.17 | -0.601 | -0.259 |
| CAAAGTAGGTCAAAGGTCAAAGTCGAGCCAACCA | 8.81 | 9.31 | 4.15 | 2.43 | 4.72 | 7.22 | 2.39 | 8.98 | 3.23 | 5.92 | 5.32 | 8.87 | 7.72 | 3.17 | 10.4 | 4.54 | 1.22 | 3.8 |
| TCTTGTAGATCAGCAGGGTAAGAAAGCTGGCCAA | 1.81 | 0.207 | -0.22 | -0.694 | -0.287 | 0.0405 | -0.245 | 0.188 | -0.0241 | -0.199 | -0.187 | -0.327 | -0.5 | 0.581 | -0.0542 | -0.165 | -0.567 | -0.255 |
| ATATGTAGGTTACATCCGGGTCATTTAGGCTATG | 7.42 | 7.5 | 4.18 | 3.77 | 3.45 | 3.45 | 1.06 | 3.55 | 0.824 | 2.16 | 2.76 | 3.59 | 1.81 | 1.21 | 3 | 3.7 | 2.55 | 2.98 |
| CATACAGGGTCAGCTAGGCCATAGTAGGGACGGC | 0.879 | 2.3 | 0.763 | 0.466 | 1.7 | 2.69 | 0.334 | 3.47 | 0.85 | 4.01 | 3.28 | 4.35 | 4.7 | 1.7 | 4.53 | 3.22 | 0.737 | 1.1 |
| CCAGACAGGTGAGAAGGTAACTCTGCCTCGATTA | 1.34 | 0.644 | -0.0545 | -0.239 | 0.832 | 0.051 | 0.394 | 0.441 | -0.197 | 0.638 | 0.53 | 0.418 | 0.366 | 0.11 | 0.281 | 0.348 | 0.0664 | -0.0879 |
| CCGACTGGGGCAGAAAGGTTATCATACCATCCGG | 1.78 | 1.73 | -1.01 | -1.06 | 0.664 | 0.873 | 0.149 | 1.85 | -0.196 | 1.68 | 1.91 | 1.48 | 1 | -0.376 | 1.67 | 0.759 | -0.293 | -0.196 |
